# PubChem BioAssay (NCI)
# The panel holds about 83,000 compounds, 20% with a hit somewhere; the sample as a whole holds those more often.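 The test compound was applied at a single concentration to cells in 96-well plates for 48 hours, and percent growth was recorded.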 Values without a mark were called inactive. Calls of active or inactive are those of the source. How the source made its calls: active means growth percent below 10; inactive means the rest.
# Assays:
# Test in all cases: NCI-60 one-dose screen, 48 h (100 = growth as untreated, 0 = no growth, -100 = all killed)
# HCT-15 colon = settings: 10 µM unless noted
# HT29 colon = settings: 10 µM unless noted
# SNB-75 CNS = settings: 10 µM unless noted
# SNB-19 CNS = settings: 10 µM unless noted
# U251 CNS = settings: 10 µM unless noted
# PC-3 prostate = settings: 10 µM unless noted
# SK-MEL-5 melanoma = settings: 10 µM unless noted
# UACC-62 melanoma = settings: 10 µM unless noted
# LOX IMVI melanoma = settings: 10 µM
# SK-MEL-28 melanoma = settings: 10 µM unless noted
SMILES,growth (HCT-15 colon) [%],growth (HT29 colon) [%],growth (SNB-75 CNS),growth (SNB-19 CNS) [%],growth (U251 CNS) [%],growth (PC-3 prostate) [%],growth (SK-MEL-5 melanoma),growth (UACC-62 melanoma) [%],growth (LOX IMVI melanoma) [%],growth (SK-MEL-28 melanoma) [%]
CCOC(C=O)OCC,102,99.7,98.5%,106,97.4,95.1,106%,104,94.1,–
CC1CCC(C(C)(C)[N+](C)(C)C)CC1 (centres undefined),98.1,97.8,89%,101,96.6,96.9,103%,104,102,–
O=C(Nc1ccccc1)c1ccco1,105,100,87%,107,96.1,100,104%,104,97.6,–
Cc1ccc(NC(=O)c2ccccc2Cl)cc1,95.3,107,95.3%,99,118,89.6,107%,98.6,101,–
COC1C(=O)CCC2(CO2)C1(O)C1(C)OC1CCC(C)C (centres undefined),56.4,60.3,77.5%,51.5,42.3,74.6,64.6%,70.4,50.3,–
CC1(C)C2CCC1(C)C1(C2)OCCS1 (centres undefined),95.9,110,78.5%,88.8,97,92.4,93.8%,87,92.2,102
CN(C(=S)S(=O)(=O)C12CC3CC(CC(C3)C1)C2)c1ccccc1,83.7,105,98.9%,102,108,82.8,101%,91.8,81.1,–
CC(=O)N(C(C)=O)c1ccc(C)cc1,96,105,89.1%,93.8,97.6,93.7,95.5%,91.4,92.1,107
O=c1[nH]c(=O)c2cc(Cl)cc(Cl)c2[nH]1,107,106,68.2%,95,103,93.7,103%,96.7,120,–
CSc1nsc(N)n1,95.5,95.1,87.4%,96,94.9,93.6,101%,93.1,98.2,–
COC1=C(OC)C(=O)C(SC/C=C(\C)CCCC(C)CCCC(C)CCCC(C)C)=CC1=O (centres undefined),17.2,56.2,27.8%,24.6,15.4,10.8,-67.3% (active),26.7,17.2,–
Clc1ccc(C(SCc2ccccc2)SCc2ccccc2)cc1,97.8,90.9,91.3%,105,88.7,85.9,98.8%,82.1,94.3,–
Ic1cccs1,109,94.2,105%,99.6,96.3,99.5,104%,98.5,96.9,–
CCC(C)c1c(N)n(S(=O)(=O)c2ccc(C)cc2)oc1=O (centres undefined),100,93.5,88.9%,106,104,94.3,100%,101,–,–
CCCCN(C(=O)CC)c1ccccc1,108,100,89.8%,99.9,97.6,103,100%,99.2,97.4,–
O=C(O)c1cccc(-n2ncc(Cl)c(Cl)c2=O)c1,98.5,113,81.1%,102,101,88.7,98%,97.2,92.2,–

SMILES,growth (HCT-15 colon) [%],growth (HT29 colon) [%],growth (SNB-75 CNS),growth (SNB-19 CNS) [%],growth (U251 CNS) [%],growth (PC-3 prostate) [%],growth (SK-MEL-5 melanoma),growth (UACC-62 melanoma) [%],growth (LOX IMVI melanoma) [%],growth (SK-MEL-28 melanoma) [%]
CC(=O)CSc1ncnc2nc[nH]c12,96.1,104,89.3%,99.7,101,92.5,95.8%,74.6,42.2,82.3
N#CC1(O)CCCCC1,99.6,104,49.2%,108,94.7,95.2,106%,106,91.7,–
CC(C)N(C(=O)c1ccccc1)C(C)C,104,107,100%,113,95.9,98.9,97.7%,108,104,105
CCOP(=O)(NC(c1ccccc1)c1ccccc1)OCC,117,107,88.7%,102,105,82.6,105%,114,93.1,–
COC(c1ccc2c(c1)OCO2)C(C)Br (centres undefined),103,88.8,76.6%,101,96.9,69.3,104%,94.6,92.3,–
O=C(c1cccc(C(=O)c2ccc3c4c(cccc24)C(=O)N(c2ccccc2)C3=O)c1)c1ccc2c3c(cccc13)C(=O)N(c1ccccc1)C2=O,101,106,93.4%,111,89.3,82.3,84.4%,84.7,91.2,109
COc1ccc(/C=N/NC(=O)COCC(=O)N/N=C/c2ccc(OC)cc2)cc1,97.8,130,88.6%,110,96.2,88.8,97.9%,101,102,100
CCOC(=O)C1(N)CCCCC1,112,104,91.8%,96.5,99.1,96.6,106%,105,102,–
O=C(c1ccccc1)c1ccc(-c2ccc(O)cc2)cc1,57,120,43.5%,59.7,37.3,76.8,23.6%,48.5,73.4,75.1
CC(=O)c1cccc(N(C)S(=O)(=O)c2ccc(C)cc2)c1,57.2,72.1,81.6%,96.8,87.4,85.2,90.1%,96,82.3,–
C=C(C)[C@@H]1CC[C@]2(CO)CC[C@]3(C)[C@H](CC[C@@H]4[C@@]5(C)CC[C@H](O)C(C)(C)[C@@H]5CC[C@]43C)[C@@H]12,89.7,46.2,3.72% (active),48,24.9,38.7,-60.5% (active),60.5,32.2,–
O=C(OC1CCCC1)c1ccccc1Cl,111,105,90.3%,105,101,95.7,108%,99.2,97,–
CCCCCC(=O)OCCC1CCCCC1,107,101,89.1%,112,96,98.7,100%,104,98.6,–
COc1ccc(NNS(=O)(=O)O)cc1,101,99.9,83.2%,98.1,98,86.1,102%,96.7,99.7,–
Cc1onc(-c2ccccc2Cl)c1C(=O)Cl,98.2,106,78.1%,99.2,96.8,90.7,106%,99,95.1,–
Cc1ccc(N)c(S(=O)(=O)O)c1,103,96.1,75.6%,99.5,104,107,98.1%,98.9,104,–
